In ChEMBL document CHEMBL2218924, “A broad activity screen in support of a chemogenomic map for kinase signalling research and drug discovery” (Biochem J, 2013):

Columns and labels:
[1] = target: T1, Serine/threonine-protein kinase 3 (Homo sapiens) (UniProt Q13188); conditions: at 1 µM
T1 sequence (whole entry): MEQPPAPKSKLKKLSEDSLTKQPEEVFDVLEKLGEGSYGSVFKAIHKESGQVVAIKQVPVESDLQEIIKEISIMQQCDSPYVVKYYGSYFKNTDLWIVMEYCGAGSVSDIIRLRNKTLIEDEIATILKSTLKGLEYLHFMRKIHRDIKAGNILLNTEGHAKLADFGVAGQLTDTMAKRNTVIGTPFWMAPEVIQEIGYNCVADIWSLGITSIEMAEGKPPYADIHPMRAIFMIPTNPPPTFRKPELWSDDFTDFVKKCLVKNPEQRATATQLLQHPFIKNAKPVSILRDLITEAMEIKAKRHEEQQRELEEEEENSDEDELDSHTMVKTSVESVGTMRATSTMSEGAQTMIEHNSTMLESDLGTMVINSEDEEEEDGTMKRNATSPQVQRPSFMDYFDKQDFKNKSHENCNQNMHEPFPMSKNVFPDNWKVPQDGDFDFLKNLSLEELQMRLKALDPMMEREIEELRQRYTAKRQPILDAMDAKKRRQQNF

[2] = target: T1, Serine/threonine-protein kinase 3 (Homo sapiens); conditions: at 10 µM
[3] = target: Serine/threonine-protein kinase 24 (Homo sapiens) (UniProt Q9Y6E0); conditions: at 1 µM
Chain of Serine/threonine-protein kinase 24 (Homo sapiens) (Q9Y6E0 whole entry, looked up): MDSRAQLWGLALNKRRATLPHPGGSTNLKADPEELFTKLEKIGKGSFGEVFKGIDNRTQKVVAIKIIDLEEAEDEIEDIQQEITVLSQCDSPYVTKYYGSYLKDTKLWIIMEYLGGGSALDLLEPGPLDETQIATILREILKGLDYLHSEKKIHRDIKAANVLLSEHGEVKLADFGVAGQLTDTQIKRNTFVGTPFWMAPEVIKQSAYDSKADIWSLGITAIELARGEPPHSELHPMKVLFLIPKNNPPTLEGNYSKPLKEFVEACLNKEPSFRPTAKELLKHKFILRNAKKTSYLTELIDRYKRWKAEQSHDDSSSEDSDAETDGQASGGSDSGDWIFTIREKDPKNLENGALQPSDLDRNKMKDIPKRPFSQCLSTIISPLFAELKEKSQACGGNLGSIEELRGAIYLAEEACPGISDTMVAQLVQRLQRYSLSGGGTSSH

[4] = target: Serine/threonine-protein kinase 24 (Homo sapiens) (UniProt Q9Y6E0); conditions: at 10 µM
[5] = target: T2, Tyrosine-protein kinase Mer (Homo sapiens) (UniProt Q12866); conditions: at 1 µM
T2 sequence (whole entry): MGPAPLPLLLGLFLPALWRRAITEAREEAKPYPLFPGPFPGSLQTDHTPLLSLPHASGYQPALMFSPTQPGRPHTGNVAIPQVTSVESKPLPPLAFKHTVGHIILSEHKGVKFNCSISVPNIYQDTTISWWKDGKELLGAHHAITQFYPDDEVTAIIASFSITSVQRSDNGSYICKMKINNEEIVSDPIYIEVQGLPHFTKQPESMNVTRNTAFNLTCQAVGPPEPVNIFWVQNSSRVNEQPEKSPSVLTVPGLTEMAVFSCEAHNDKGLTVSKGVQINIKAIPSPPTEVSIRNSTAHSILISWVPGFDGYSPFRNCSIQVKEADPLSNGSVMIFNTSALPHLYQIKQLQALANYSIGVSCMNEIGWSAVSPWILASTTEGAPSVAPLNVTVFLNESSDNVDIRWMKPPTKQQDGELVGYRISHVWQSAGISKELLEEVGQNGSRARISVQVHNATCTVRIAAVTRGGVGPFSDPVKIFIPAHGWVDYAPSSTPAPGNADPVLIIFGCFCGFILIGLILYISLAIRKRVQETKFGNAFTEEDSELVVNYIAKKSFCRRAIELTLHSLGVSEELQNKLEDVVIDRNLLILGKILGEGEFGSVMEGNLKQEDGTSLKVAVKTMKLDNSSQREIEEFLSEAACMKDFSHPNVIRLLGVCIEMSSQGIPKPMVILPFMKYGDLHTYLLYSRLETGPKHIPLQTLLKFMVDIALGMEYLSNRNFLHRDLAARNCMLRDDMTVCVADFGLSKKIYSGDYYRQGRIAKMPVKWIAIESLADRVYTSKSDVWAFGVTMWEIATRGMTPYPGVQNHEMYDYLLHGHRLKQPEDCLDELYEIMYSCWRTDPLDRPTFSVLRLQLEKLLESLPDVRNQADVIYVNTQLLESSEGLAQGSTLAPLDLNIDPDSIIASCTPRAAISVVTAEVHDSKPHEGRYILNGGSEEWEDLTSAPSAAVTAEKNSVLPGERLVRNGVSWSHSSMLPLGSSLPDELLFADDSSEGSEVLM

[6] = target: T2, Tyrosine-protein kinase Mer (Homo sapiens); conditions: at 10 µM
[7] = target: Hepatocyte growth factor receptor (Homo sapiens) (UniProt P08581); conditions: at 1 µM
Chain of Hepatocyte growth factor receptor (Homo sapiens) (P08581 whole entry): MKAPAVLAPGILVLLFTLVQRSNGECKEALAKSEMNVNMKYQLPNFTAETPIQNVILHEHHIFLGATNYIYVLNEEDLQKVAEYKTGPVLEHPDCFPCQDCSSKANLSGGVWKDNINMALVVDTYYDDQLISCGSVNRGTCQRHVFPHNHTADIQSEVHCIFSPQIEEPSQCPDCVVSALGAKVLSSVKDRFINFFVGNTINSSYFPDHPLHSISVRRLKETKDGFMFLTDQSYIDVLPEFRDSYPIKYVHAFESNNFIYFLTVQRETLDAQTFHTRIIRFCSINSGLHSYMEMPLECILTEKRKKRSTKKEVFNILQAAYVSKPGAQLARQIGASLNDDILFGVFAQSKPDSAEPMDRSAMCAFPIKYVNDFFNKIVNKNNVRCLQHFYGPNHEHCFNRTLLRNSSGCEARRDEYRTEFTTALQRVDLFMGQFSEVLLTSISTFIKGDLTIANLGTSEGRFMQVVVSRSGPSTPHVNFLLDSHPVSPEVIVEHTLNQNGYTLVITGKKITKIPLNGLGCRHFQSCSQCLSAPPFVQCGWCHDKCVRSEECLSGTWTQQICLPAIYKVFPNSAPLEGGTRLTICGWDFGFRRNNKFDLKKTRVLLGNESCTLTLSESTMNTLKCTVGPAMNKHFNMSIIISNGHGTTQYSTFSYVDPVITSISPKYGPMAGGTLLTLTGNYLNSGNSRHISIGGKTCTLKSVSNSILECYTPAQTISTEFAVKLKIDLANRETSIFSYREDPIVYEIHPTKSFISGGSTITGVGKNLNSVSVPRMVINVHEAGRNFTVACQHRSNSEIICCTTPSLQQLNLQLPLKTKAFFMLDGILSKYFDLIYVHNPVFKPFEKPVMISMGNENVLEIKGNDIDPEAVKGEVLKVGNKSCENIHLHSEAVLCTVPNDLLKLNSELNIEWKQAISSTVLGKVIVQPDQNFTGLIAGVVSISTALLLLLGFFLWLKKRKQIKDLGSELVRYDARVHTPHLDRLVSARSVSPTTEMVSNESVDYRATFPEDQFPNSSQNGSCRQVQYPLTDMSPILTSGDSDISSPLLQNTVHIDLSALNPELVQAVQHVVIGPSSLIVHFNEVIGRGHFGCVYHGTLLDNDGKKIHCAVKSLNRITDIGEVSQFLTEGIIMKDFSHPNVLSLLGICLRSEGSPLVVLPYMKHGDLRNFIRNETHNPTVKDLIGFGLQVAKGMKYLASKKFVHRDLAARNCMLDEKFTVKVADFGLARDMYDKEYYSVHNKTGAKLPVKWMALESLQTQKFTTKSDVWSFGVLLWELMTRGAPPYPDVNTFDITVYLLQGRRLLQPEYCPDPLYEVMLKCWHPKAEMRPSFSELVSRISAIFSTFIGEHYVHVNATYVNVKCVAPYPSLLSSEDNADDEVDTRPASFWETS

[8] = target: Hepatocyte growth factor receptor (Homo sapiens) (UniProt P08581); conditions: at 10 µM
[9] = target: MAP kinase-interacting serine/threonine-protein kinase 2 (Homo sapiens) (UniProt Q9HBH9); conditions: at 1 µM
Chain of MAP kinase-interacting serine/threonine-protein kinase 2 (Homo sapiens) (Q9HBH9 whole entry, looked up): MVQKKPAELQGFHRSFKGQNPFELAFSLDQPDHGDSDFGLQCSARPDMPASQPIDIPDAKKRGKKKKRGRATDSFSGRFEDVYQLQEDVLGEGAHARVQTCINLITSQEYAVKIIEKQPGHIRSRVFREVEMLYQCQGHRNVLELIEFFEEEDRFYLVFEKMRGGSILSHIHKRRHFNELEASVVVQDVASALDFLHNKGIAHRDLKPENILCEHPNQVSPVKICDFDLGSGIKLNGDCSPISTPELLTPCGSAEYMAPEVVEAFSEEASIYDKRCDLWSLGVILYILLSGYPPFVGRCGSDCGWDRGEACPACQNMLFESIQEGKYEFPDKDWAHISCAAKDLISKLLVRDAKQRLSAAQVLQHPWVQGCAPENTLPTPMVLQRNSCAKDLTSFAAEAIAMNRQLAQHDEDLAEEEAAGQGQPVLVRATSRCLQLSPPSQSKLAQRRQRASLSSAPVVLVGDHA

[10] = target: MAP kinase-interacting serine/threonine-protein kinase 2 (Homo sapiens) (UniProt Q9HBH9); conditions: at 10 µM
[11] = target: T3, Muscle, skeletal receptor tyrosine-protein kinase (Homo sapiens) (UniProt O15146); conditions: at 1 µM
T3 sequence (whole entry): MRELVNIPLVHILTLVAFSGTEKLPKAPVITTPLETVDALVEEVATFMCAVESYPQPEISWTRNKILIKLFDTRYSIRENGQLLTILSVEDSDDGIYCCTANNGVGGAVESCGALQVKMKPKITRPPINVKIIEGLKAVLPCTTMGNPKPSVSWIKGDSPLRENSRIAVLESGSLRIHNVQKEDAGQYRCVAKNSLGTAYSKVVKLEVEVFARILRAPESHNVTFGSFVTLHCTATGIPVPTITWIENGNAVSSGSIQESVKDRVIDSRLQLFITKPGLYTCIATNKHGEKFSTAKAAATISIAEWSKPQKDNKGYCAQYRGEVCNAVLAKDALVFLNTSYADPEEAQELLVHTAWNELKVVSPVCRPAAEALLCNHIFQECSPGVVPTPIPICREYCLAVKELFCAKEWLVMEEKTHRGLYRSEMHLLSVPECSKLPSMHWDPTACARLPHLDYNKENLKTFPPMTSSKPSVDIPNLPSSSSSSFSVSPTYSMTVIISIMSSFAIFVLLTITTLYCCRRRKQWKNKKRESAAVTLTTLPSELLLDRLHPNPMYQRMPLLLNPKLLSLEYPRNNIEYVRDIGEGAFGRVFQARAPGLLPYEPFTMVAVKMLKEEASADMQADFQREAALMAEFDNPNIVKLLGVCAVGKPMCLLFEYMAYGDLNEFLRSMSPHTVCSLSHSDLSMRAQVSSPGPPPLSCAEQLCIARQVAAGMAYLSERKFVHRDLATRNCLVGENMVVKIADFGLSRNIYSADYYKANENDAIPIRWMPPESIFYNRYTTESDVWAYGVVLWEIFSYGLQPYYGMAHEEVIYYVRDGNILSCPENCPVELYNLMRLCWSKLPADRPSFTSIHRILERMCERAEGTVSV

[12] = target: T3, Muscle, skeletal receptor tyrosine-protein kinase (Homo sapiens); conditions: at 10 µM
[13] = target: T4, Serine/threonine-protein kinase Nek11 (Homo sapiens) (UniProt Q8NG66); conditions: at 1 µM
T4 sequence (whole entry): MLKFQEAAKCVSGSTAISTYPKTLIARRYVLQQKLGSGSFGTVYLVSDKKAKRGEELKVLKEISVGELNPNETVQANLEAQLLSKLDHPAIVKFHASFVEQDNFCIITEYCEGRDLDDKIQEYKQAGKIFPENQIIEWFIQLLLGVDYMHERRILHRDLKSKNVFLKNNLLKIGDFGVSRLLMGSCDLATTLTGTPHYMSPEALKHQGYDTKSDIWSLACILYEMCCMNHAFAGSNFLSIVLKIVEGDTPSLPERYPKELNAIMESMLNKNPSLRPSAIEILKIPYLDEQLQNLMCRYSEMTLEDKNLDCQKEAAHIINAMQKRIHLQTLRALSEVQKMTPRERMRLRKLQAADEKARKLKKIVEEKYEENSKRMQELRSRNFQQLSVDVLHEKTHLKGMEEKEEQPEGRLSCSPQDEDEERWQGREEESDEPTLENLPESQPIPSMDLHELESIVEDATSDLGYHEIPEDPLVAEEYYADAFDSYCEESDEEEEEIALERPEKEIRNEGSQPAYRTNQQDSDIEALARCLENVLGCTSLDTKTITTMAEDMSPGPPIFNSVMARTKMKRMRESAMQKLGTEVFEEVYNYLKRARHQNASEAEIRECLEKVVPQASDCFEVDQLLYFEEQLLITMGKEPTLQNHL

[14] = target: T4, Serine/threonine-protein kinase Nek11 (Homo sapiens); conditions: at 10 µM
[15] = target: T5, Serine/threonine-protein kinase Nek2 (Homo sapiens) (UniProt P51955); conditions: at 1 µM
T5 sequence (whole entry): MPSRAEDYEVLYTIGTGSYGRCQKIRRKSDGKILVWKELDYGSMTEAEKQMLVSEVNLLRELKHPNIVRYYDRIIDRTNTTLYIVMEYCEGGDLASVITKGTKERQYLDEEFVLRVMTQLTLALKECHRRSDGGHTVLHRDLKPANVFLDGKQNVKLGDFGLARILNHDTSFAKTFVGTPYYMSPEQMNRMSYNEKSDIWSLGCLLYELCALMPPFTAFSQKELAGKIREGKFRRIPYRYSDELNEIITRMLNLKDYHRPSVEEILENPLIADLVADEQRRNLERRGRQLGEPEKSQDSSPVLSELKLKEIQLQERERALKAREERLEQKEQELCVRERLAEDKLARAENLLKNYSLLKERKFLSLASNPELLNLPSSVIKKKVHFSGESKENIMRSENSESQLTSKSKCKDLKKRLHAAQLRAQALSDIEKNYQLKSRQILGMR

[16] = target: T5, Serine/threonine-protein kinase Nek2 (Homo sapiens); conditions: at 10 µM
[17] = target: T6, Serine/threonine-protein kinase Nek3 (Homo sapiens) (UniProt P51956); conditions: at 1 µM
T6 sequence (whole entry): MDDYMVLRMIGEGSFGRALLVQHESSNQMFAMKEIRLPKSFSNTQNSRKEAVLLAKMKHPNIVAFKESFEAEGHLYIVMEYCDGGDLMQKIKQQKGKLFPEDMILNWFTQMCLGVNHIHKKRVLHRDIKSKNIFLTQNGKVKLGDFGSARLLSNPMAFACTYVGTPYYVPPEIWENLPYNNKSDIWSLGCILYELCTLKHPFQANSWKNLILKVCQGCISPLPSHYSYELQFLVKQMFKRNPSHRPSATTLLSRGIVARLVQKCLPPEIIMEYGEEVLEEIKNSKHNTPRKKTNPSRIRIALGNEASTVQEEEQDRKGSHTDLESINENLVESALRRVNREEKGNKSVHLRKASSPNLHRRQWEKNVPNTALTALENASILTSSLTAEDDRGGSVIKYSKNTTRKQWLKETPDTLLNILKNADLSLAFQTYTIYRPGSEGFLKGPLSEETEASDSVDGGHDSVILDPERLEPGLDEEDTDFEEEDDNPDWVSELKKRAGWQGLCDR

[18] = target: T6, Serine/threonine-protein kinase Nek3 (Homo sapiens); conditions: at 10 µM
[19] = target: Serine/threonine-protein kinase tousled-like 2 (Homo sapiens) (UniProt Q86UE8); conditions: at 1 µM
Chain of Serine/threonine-protein kinase tousled-like 2 (Homo sapiens) (Q86UE8 whole entry, looked up): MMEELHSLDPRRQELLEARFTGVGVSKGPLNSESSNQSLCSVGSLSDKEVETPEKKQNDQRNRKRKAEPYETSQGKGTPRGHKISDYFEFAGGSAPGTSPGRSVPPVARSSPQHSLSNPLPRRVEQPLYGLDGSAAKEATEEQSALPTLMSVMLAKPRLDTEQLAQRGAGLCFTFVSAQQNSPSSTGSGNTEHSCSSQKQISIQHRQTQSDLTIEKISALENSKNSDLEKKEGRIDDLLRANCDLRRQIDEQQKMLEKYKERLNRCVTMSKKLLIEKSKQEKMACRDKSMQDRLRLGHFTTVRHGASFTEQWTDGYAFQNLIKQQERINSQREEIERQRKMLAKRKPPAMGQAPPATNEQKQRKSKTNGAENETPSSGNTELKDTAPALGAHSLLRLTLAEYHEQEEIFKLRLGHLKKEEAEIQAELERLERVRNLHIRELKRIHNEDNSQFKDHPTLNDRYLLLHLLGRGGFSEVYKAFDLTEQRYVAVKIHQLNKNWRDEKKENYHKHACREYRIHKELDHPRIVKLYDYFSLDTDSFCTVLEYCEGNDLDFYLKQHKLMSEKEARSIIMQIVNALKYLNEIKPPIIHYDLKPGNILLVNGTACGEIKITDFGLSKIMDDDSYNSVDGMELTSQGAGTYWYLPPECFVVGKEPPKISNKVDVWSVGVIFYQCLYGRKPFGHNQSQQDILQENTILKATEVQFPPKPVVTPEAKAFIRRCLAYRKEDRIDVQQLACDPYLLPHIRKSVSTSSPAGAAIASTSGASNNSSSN

[20] = target: Serine/threonine-protein kinase tousled-like 2 (Homo sapiens) (UniProt Q86UE8); conditions: at 10 µM

| SMILES | residual activity [1] [%] | residual activity [2] [%] | residual activity [3] [%] | residual activity [4] [%] | residual activity [5] [%] | residual activity [6] [%] | residual activity [7] [%] | residual activity [8] [%] | residual activity [9] [%] | residual activity [10] [%] | residual activity [11] [%] | residual activity [12] [%] | residual activity [13] [%] | residual activity [14] [%] | residual activity [15] [%] | residual activity [16] [%] | residual activity [17] [%] | residual activity [18] [%] | residual activity [19] [%] | residual activity [20] [%] |
| --- | --- | --- | --- | --- | --- | --- | --- | --- | --- | --- | --- | --- | --- | --- | --- | --- | --- | --- | --- | --- |
| CC(C)n1cnc2c(NCc3ccccc3)nc(NCCCO)nc21 | 111 | 99 | 77 | 69 | 98 | 82 | 101 | 79 | 90 | 80 | 82 | 86 | 57 | 72 | 96 | 82 | 85 | 99 | 96 | 89 |
| CC#CC(=O)Nc1cc2c(Nc3ccc(F)c(Cl)c3)ncnc2cn1 | 103 | 94 | 71 | 75 | 107 | 94 | 111 | 84 | 101 | 90 | 100 | 84 | 70 | 99 | 73 | 95 | 107 | 84 | 102 | 87 |
| CC(=O)O/N=C1\C(=C2\C(=O)Nc3cc(Br)ccc32)Nc2ccccc21 | 65 | 18 | 85 | 74 | 39 | 6 | 89 | 81 | 101 | 92 | 73 | 51 | 60 | 67 | 101 | 87 | 82 | 84 | 92 | 86 |
| Ic1cccc(CSc2nnc(-c3ccncc3)o2)c1 | 39 | 15 | 50 | 43 | 69 | 48 | 126 | 100 | 91 | 89 | 74 | 59 | 103 | 102 | 88 | 89 | 84 | 84 | 83 | 83 |
| C[C@@H](N)[C@H]1CC[C@H](C(=O)Nc2ccncc2)CC1 | 111 | 105 | 98 | 92 | 93 | 101 | 132 | 131 | 106 | 77 | 103 | 101 | 99 | 96 | 120 | 102 | 120 | 120 | 93 | 94 |
| O=c1c2ccccc2[nH]c(=S)n1CCN1CCC(=C(c2ccc(F)cc2)c2ccc(F)cc2)CC1 | 120 | 93 | 71 | 69 | 106 | 88 | 136 | 89 | 112 | 103 | 116 | 91 | 106 | 98 | 86 | 106 | 104 | 42 | 104 | 94 |
| Oc1n[nH]c2nnc(-c3c(-c4ccccc4)nn4ccccc34)cc12 | 96 | 86 | 72 | 71 | 98 | 105 | 104 | 113 | 107 | 99 | 87 | 84 | 56 | 74 | 95 | 93 | 77 | 103 | 83 | 82 |
